# According to PubChem BioAssay AID686978 (National Center for Advancing Translational Sciences (NCATS), 2013):
# Among all 420,000 compounds or so, about 64,000 (15%) were called active. About 27% were inconclusive and are not listed. The call rests on the fitted dose curve; in most records, active means well fitted inhibition curve with a large enough effect; inconclusive means small, poorly fitted or top-dose-only effect; inactive means flat fitted curve, though single readings scatter. These entries were drawn from the full list. A call without a number means that no potency is given here.
# Experiment: qHTS for Inhibitors of human tyrosyl-DNA phosphodiesterase 1 (TDP1): qHTS in cells in absence of CPT; further: nearly all actives have a fitted effect of over 55% in size
# Conditions: DT40 Tdp1-/- hTDP1 cells, no CPT, ATP luminescence, 48 h; activity change, negative = growth inhibition: at 46.2 µM (top of the series)
# From the text: Human tyrosyl-DNA phosphodiesterase 1 (TDP1) is a novel repair gene, and we propose to use it as a new target for anticancer drug development. TDP1 is not an essential protein, but under treatment with topoisomerase I poison (camptothecin: CPT), TDP1 works as a critical factor for cell survival. To directly identify novel TDP1 inhibitors active in a cellular environment, we have knocked-out the Tdp1 gene in chicken DT40 cells (Tdp1-/-) and generated a complemented counterpart cells that contains a stable transfection of the human TDP1 gene (Tdp1-/-;hTDP1 cells). For the primary screen, Tdp1-/-;hTDP1 cells will be exposed to small molecules in the presence or absence of CPT, and their growth kinetics will be evaluated after 48 hours by measuring ATP activity. […] The hit compounds will then be evaluated in the presence or absence of CPT using Tdp1-/- cells. […] In tertiary assays, biochemical gel-based assays will be used to assess whether the hit compounds specifically target TDP1.
# To this end, we have screened this cell line against the MLSMR in two primary screens. In one screen we add CPT and in the other we screen in the absence of CPT; this AID represents the screen where CPT was absent.
# NIH Chemical Genomics Center [NCGC]
# NIH Molecular Libraries Probe Centers Network [MLPCN]
# Assay Submitter (PI): Yves Pommier, NCI
# DT40-hTDP1 cells without 20 nM Camptothecin (add 20 microL of DMSO in 1 L of cell culture medium) were dispensed at 400 cells/5microL/well in tissue culture treated 1536-well white wall/solid bottom assay plates (Greiner Bio-One North America, NC, U.S.A.) using a Multidrop Combi 8 channel dispenser (Thermo Fisher, Waltham, MA, USA). 23 nL compounds and controls were transferred using the pin tool (Kalypsys, San Diego, CA, USA) to the assay plates. The assay plates were then incubated at 37 masculineC for a minimum 48 hr. Three microL of Cell Titer Glo solution was added to the plates and incubated at RT in dark for 30 min. Luminescence was read using ViewLux (Perkin Elmer) with 1 sec exposure slow speed, high gain and 2x binning.
# Potency means the concentration at half of the fitted maximal effect.
row,SMILES,Potency
1,CCOc1cccc(/C(O)=C2/C(=O)C(=O)N(CCOC)C2c2ccncc2)c1 (centres undefined),inactive
2,CCOC(=O)c1sc(NC(=O)COc2ncnc3ccccc23)c(C(=O)OCC)c1C,inactive
3,COc1ccccc1CNS(=O)(=O)c1c(C)[nH]c(C)c1C(=O)N1CCCCC1,inactive
4,COc1ccc(Br)cc1C1CC(=O)Nc2c1c(C)nn2-c1nc(C)cc(C)n1 (centres undefined),18.4 µM (active)
5,O=C(COC(=O)c1c2c(nc3ccccc13)/C(=C\c1cccs1)CCC2)Nc1ccccc1Cl,13 µM (active)
6,CCOC(=O)C1=C(C)NC(C)=C(C(=O)OCC)C1c1ccccn1,inactive
7,O=C(NCc1cccnc1)c1cc(S(=O)(=O)N2CCOCC2)c(Cl)cc1Cl,inactive
8,Cc1ccc(N=C2SCCCN2C(=O)c2cccc(N3C(=O)CCC3=O)c2)cc1Cl,inactive
9,CC1CCN(S(=O)(=O)c2ccc(S(=O)(=O)NCc3cccnc3)cc2)CC1,inactive
10,COc1ccc(S(=O)(=O)N2CCOCC2)cc1NC(=O)CC1CC2CCC1C2 (centres undefined),inactive
11,CCOC(=O)N1CCN(S(=O)(=O)c2ccc(OC)cc2)CC1,inactive
12,COCCn1c(C)cc(C(=O)CN2c3cccc4cccc(c34)S2(=O)=O)c1C,inactive
13,O=C(OCC(=O)c1cccs1)c1ccc([N+](=O)[O-])o1,inactive
14,O=C(Cn1cnc2c(OCc3ccccc3)ncnc21)NCCCn1ccnc1,inactive
15,CCOC(=O)C1CCN(C(=O)CSc2cc(=O)n(C)c3ccccc23)CC1,inactive
16,COc1cccc(/C=N/Nc2ccc(S(=O)(=O)Nc3ccccc3C(=O)O)cc2[N+](=O)[O-])c1O,inactive
17,COCC(=O)N1CCc2ccc(NC(=O)c3ccccc3Cl)cc2C1,inactive
18,COc1cccc(-n2c(=O)c3c(C)c(C(=O)N(C)C)sc3n(Cc3cccc(C)c3)c2=O)c1,inactive
19,COc1cc(OC)cc(C(=O)NCC(=O)N2CCCCCCC2)c1,inactive
20,CCCCn1c(N)c(N(CC(C)C)C(=O)c2cccc(S(=O)(=O)N3CCN(C(C)=O)CC3)c2)c(=O)[nH]c1=O,inactive
21,O=S(=O)(c1ccc(Cl)cc1)c1nc(-c2ccco2)oc1N1CCCCC1,23.1 µM (active)
22,O=C(NCc1ccco1)c1ccc([N+](=O)[O-])cc1Cl,inactive
23,COc1ccc(NS(=O)(=O)c2ccc(N3CCN(CCO)CC3)c([N+](=O)[O-])c2)cc1,3.66 µM (active)

row,SMILES,Potency
1,COc1ccc(-n2cc(CNC3CCOCC3)c(-c3cccc(F)c3)n2)cc1,20.6 µM (active)
2,CCOc1ccccc1C(=O)Nc1ccc2c(c1)N(C)C(=O)c1ccccc1S2,3.66 µM (active)
3,COC(=O)c1ccc(C2NC(=O)NC(C)=C2C(=O)N(C)C)cc1 (centres undefined),inactive
4,O=C(O)CCn1cc(/C=C/C(=O)c2ccc(Cl)cc2)c(-c2cccc(Br)c2)n1,23.1 µM (active)
5,O=C(CSCc1c(F)cccc1Cl)NCC1CCCO1 (centres undefined),inactive
6,CCCC(=O)Nc1cc(OCC)c(NC(=O)NC2CCCCC2)cc1OCC,inactive
7,O=C(Cn1cc(C(=O)C2CC2)c2ccccc21)Nc1ccccc1Cl,inactive
8,O=C(NN=C1CCC(=NNC(=O)c2cccnc2)CC1)c1cccnc1,inactive
9,Cc1cc(C)c2c(NC(=O)C3CC3)nn(C)c2n1,inactive
10,COc1ccc(OC)c(CCNC(=O)CCn2ccc3cc(S(=O)(=O)N4CCCC4)ccc32)c1,inactive
11,C=CCC[C@@H](CCCCC)OC(=O)/C=C/[C@@H](O)[C@H](O)C[C@H](O)CC=C,18.4 µM (active)
12,CC(C)(C)NC(=O)C(c1ccco1)N(Cc1ccc2c(c1)OCO2)C(=O)Cn1nnc2ccccc21 (centres undefined),inactive
13,COc1cccc(-c2cc(C(=O)N/N=C/c3ccc(OC)c(COC(C)=O)c3)c3ccccc3n2)c1,2.06 µM (active)
14,CCOC(=O)CC1C(=O)NCCN1c1nc2c(C)cccn2c(=O)c1/C=C1\SC(=S)N(C(C)CC)C1=O (centres undefined),18.4 µM (active)
15,COc1ccccc1C(=O)NN1C(=O)C2C3C=CC(O3)C2C1=O (centres undefined),inactive
16,CCC(C(=O)OCCN(CC)CC)c1ccccc1 (centres undefined),inactive
17,COc1ccc(Cn2nnc3c(=O)[nH]c(C4CCN(C(=O)c5ccccc5Cl)CC4)nc32)cc1,inactive
18,Cc1cccc(NC(=O)c2nnn(-c3cccc(C(F)(F)F)c3)c2N)c1,inactive
19,COc1ccc(OC)c(NC(=O)c2cccc(S(=O)(=O)N3CCN(C(C)=O)CC3)c2)c1,inactive
20,O=C(c1cccnc1)N(Cc1ccccc1)C(=O)c1cccnc1,inactive
21,CCOc1cc(NC(=O)c2ccco2)c(OCC)cc1NC(=O)COc1ccccc1,4.61 µM (active)
22,Cc1ccc(S(=O)(=O)N(Cc2ccc(Cl)cc2)c2ccccc2C(=O)NCc2cccnc2)cc1,23.1 µM (active)
23,CCNC(=S)N(CCN(CC)CC)Cc1cc2cc3c(cc2[nH]c1=O)OCO3,inactive

row,SMILES,Potency
1,COc1cccc(-c2nnc(NC(=O)c3ccc(S(=O)(=O)N(CC(C)C)CC(C)C)cc3)o2)c1,4.61 µM (active)
2,COc1ccc(OC)c(NC(=O)CC(Cc2ccccc2OC)C(=O)O)c1 (centres undefined),11.2 µM (active)
3,O=C(CC1(O)C(=O)N(CN2CCOCC2)c2ccccc21)c1ccccc1 (centres undefined),inactive
4,S=C1SCN(CCN2CCOCC2)CN1Cc1ccccc1,3.16 µM (active)
5,Cc1ccccc1OCCC(=O)OCC(=O)NCCc1ccc(S(N)(=O)=O)cc1,inactive
6,O=C(O)C1CCN(c2ccc([N+](=O)[O-])cc2[N+](=O)[O-])CC1,inactive
7,COc1ccccc1C(=O)NCCC(=O)NC1=NCCS1,inactive
8,Cc1ccc(N2C(=O)SC(N(CC(=O)O)c3ccc(C)cc3)C2=O)cc1 (centres undefined),inactive
9,COc1ccc(Nc2nc(N)nc(CSC(=S)N3CCC(C)CC3)n2)cc1,inactive
10,CC(NC(=O)c1ccccc1SCC(=O)N1CCCC1)c1ccccc1 (centres undefined),inactive
11,O=c1c(-c2cc(F)cc(F)c2)nc2cnc(Oc3ccccc3)nc2n1C[C@H]1CCCO1,inactive
12,Cc1ccc(O)c(NC(=O)c2cc(-c3ccc(F)cc3)no2)c1,inactive
13,O=C1N(c2ccc(Cl)cc2)C(c2ccc(Cl)cc2)N2CCCN12 (centres undefined),inactive
14,CCN(C(=O)COC(=O)C1CCN(S(=O)(=O)c2ccc(C)c(C)c2)CC1)C1CCS(=O)(=O)C1 (centres undefined),inactive
15,CCCC(C)c1nnc(NC(=O)C2CC(=O)N(c3ccc(OCC)cc3)C2)s1 (centres undefined),inactive
16,Cc1ccc(-c2cn3cc(C)ccc3n2)cc1,inactive
17,COC(=O)C1=C(C)N=C2SC(C)C(=O)N2C1/C=C/c1ccccc1 (centres undefined),inactive
18,O=C(Nc1ccc2c(c1)OCO2)c1cc(-c2cccc(Cl)c2)on1,inactive
19,N[C@H](C(=O)O)c1ccc(C(=O)O)c(O)c1,inactive
20,COc1ccc(OCC(O)CNC(=O)Nc2ccc(Cl)cc2)cc1 (centres undefined),inactive
21,COC(=O)c1c(NC(=O)C(=O)N2CCCCC2)sc2c1CC(C)(C)OC2,inactive
22,NC(=O)c1nsc(C(=O)N(CCCN2CCOCC2)C(C(=O)NC2CCCCC2)c2ccc(Cl)cc2)c1N (centres undefined),inactive
23,COc1ccc(/C(C)=N/N2CCOCC2)c(O)c1,inactive
